Out of some 16,000 compounds screened, about 5,100 (32%) were called active. Roughly 25% stayed inconclusive and do not appear here. Some of the results follow. Values without a mark were called inactive. The call rests on the fitted dose curve; in most records, active means well fitted curve in the direction sought with a large enough effect; inconclusive means small, poorly fitted or top-dose-only effect, or effect the other way; inactive means no such curve, though single readings can be large or run the other way.
The molecules below were run against Cytochrome P450 3A4 (Homo sapiens) (UniProt P08684) (assay: Cytochrome panel assay with activity outcomes). Conditions: recombinant CYP, pro-luciferin dealkylation, luminescence, p450-cyp3a4; series mostly up to 57.1 µM; activity, negative = inhibition: at the top concentration.
Sequence of Cytochrome P450 3A4 (Homo sapiens) (P08684 whole entry, looked up): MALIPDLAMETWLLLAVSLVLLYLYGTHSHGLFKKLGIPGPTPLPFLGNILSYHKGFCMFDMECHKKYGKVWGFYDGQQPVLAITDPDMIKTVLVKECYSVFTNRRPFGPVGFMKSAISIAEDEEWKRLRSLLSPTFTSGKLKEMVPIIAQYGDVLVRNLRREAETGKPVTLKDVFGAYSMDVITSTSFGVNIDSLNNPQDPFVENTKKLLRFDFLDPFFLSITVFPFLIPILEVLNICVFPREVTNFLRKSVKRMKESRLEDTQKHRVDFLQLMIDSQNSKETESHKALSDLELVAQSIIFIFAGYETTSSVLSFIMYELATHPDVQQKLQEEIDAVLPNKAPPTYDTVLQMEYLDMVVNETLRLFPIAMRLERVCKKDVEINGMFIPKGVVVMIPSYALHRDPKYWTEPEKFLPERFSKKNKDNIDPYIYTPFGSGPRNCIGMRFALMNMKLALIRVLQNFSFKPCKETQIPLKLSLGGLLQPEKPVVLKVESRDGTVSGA
On the % scale 0 is the no-effect control and ±100 the full control effect.

| Compound | activity, negative = inhibition | AC50 |
| --- | --- | --- |
| O=C(Cc1ccc(-n2c(=O)[nH]c3ccccc3c2=O)cc1)N1CCN(c2cccc(Cl)c2)CC1 |  | 3.16 µM (active) |
| COc1ccc(CNC(=O)C2CC(c3ccc(OC)cc3)=NO2)cc1 (configuration not stated) | 2.43% |  |
| COc1ccccc1CN1CCC2(CCNCC2)CC1 | -17.9% |  |
| CC(=O)NCCNc1ncnc2ccc(-c3ccccc3C)cc12 |  | 12.6 µM (active) |
| CS(=O)(=O)Nc1cccc(-c2ccc3ncnc(NC4CCNCC4)c3c2)c1 | -27.5% |  |
| CON1C(=O)C(=O)N(OC)C2CCCCC21 (configuration not stated) | 2.41% |  |
| CCOc1ccc(/C=C/C2=Cc3c(sc(NC(=O)CSc4n[nH]c(N)n4)c3C#N)C(C)(C)C2)cc1 |  | 15.8 µM (active) |
| Cn1c[n+](C)cc1/C=N/O | -10.6% |  |
| N=C(N)SCc1cccc(-c2nc3ccccc3c(=O)o2)c1 | -20.1% [at 11.4 µM] |  |
| Cn1cccc1C(=O)N1CCC[C@@]2(CCN(c3ccncc3)C2)C1 |  | 1 µM (active) |
| NOCC(=O)O | 4.96% |  |
| O=C1COC(c2ccccc2O)=NN1CCCN1CCCC1 | -10.8% [at 11.4 µM] |  |
| Cc1ccc(C(=O)NNC(=O)C2CCCN(c3ncccn3)C2)cc1 (configuration not stated) | -25.4% |  |
| c1ccc(C[n+]2cccc(-c3cc4ccccc4[nH]3)c2)cc1 | -7.36% [at 11.4 µM] |  |
| Cc1ncc(CO)c(CO)c1O |  | inactive |
| CC(=O)Nc1ccc(S(=O)(=O)c2ccc(N)cc2)cc1 | -19.3% [at 11.4 µM] |  |
| CN1CCN(CCc2ccc(Cl)c(Cl)c2)CC1 | -3.98% |  |
| CC1=CC=CN2CC(O)CN=C12 (configuration not stated) | -1.24% |  |
| Cc1cc(NC(=O)Nc2ccc3c(ccn3C)c2)sn1 |  | 12.6 µM (active) |
| COc1cnc(-c2ccccn2)nc1Oc1ccc(Cl)c2ccccc12 |  | 14.1 µM (active) |
| CNc1nc(-c2ccoc2)nc2ccccc12 |  | 15.8 µM (active) |
| O=C(Nc1ccc2nc(SCc3ccc(Cl)cc3)sc2c1)c1ccccc1C(=O)N1CCOCC1 |  | 7.94 µM (active) |
| N/C(=N\c1nc2ccccc2o1)NC(=O)c1ccccc1F | -22.5% |  |

| Compound | activity, negative = inhibition | AC50 |
| --- | --- | --- |
| Cc1cc2c(nc1C)CCCN2C[C@H](O)CN1CCCc2nc(-c3ccc(Br)cc3)ccc21 |  | 3.98 µM (active) |
| Cc1ccc(CNC(=O)[C@H]2C[C@@H]2[C@H](NP(=O)(c2ccccc2)c2ccccc2)c2ccccc2)c(F)c1F |  | 0.316 µM (active) |
| CC1=C(C(=O)O)N2C(=O)C(NC(=O)c3ccn(C)n3)C2SC1 (configuration not stated) | 0.0496% |  |
| Cc1cccc(/C=N\Nc2cn[nH]c(=O)c2Cl)c1 |  | 15.8 µM (active) |
| COc1cccc([C@@H]2Oc3ccc(OC)cc3/C(=N/OC[C@@H](C)[C@H](OCc3ccccc3)C(C)C)[C@@H]2O)c1 |  | 3.16 µM (active) |
| CC(C)OC(=O)c1cccc(C(=O)Oc2ccc(Br)cc2)n1 | 3% |  |
| COC(=O)[C@@]1(Cc2ccccc2)[C@@H]2C(=CC(=O)[C@H]2CC(=O)C(=O)N(C)C)CN1C(=O)c1ccccc1 |  | 7.94 µM (active) |
| Cc1cccc2nc(C(F)(F)F)nc(=O)n12 | 0.743% [at 2.29 µM] |  |
| C=C(C)CN(CC#N)CC(=C)C | -17.3% [at 11.4 µM] |  |
| CCOC(=O)c1ccccc1N/C=C1\CCCCC1=O | -9.45% [at 11.4 µM] |  |
| CC1(C)CC(=O)C2=C(C1)Nc1cc3c(cc1C2c1ccc(F)cc1)OCO3 (configuration not stated) |  | 1 µM (active) |
| Cc1cc(N2C(=O)C(O)=C(C(=O)c3cccs3)C2c2cccc(O)c2)no1 (configuration not stated) | -13.2% |  |
| O=C(O)Cc1ccc2ocnc2c1 | 10.5% |  |
| c1ccc(Nc2ncnc3ccc(-c4ccoc4)cc23)cc1 |  | 15.8 µM (active) |
| COC(=O)c1ccccc1N/C=C1\CCc2c(c(C)nn2-c2ccccn2)C1=O |  | 14.1 µM (active) |
| CN(C)CCCN=c1c2ccccc2n(C)c2[nH]c(=O)n(C)c(=O)c12 | 2.56% [at 11.4 µM] |  |
| CC(C)C12CC[C@@]3(CC[C@H]4[C@@](C)(CCC[C@]4(C)C(=O)O)[C@@H]3C1)[C@@H](CN)C2 | -9.26% [at 11.4 µM] |  |
| CCOc1ccc(-n2c(SCC(=O)Nc3ccccc3C)n[nH]c2=O)cc1 |  | 12.6 µM (active) |
| Cc1onc(-c2c(F)cccc2Cl)c1C(=O)N[C@H]1C(=O)N2[C@H]1SC(C)(C)[C@H]2C(=O)O | -12.4% [at 25.6 µM] |  |
| Cc1nonc1NCn1nnc2ccccc21 | 2.63% |  |
| CN(C)C(=O)c1ccc(-c2ccc3ncnc(N4CCC(C(=O)O)CC4)c3c2)cc1 | 1.85% |  |
| O=C(O)c1cc([N+](=O)[O-])ccc1NCCCc1ccccc1 | 23% |  |
| C[C@@H](CCCCC(=O)Nc1ccc(C(F)(F)F)cc1)NCCc1cnc[nH]1 |  | 5.01 µM (active) |

| Compound | activity, negative = inhibition | AC50 |
| --- | --- | --- |
| C=CCNCCCCOc1c(Cl)cc(C)cc1Br |  | 14.1 µM (active) |
| CC(C)(C)n1nnnc1C(c1cccnc1)N(Cc1ccccc1)Cc1ccco1 (configuration not stated) |  | 0.794 µM (active) |
| O/N=C/c1cc(Cl)ccc1OCc1cccc2ccccc12 |  | 7.94 µM (active) |
| O=C(Nc1cccc2nsnc12)c1ccc(-c2cccc(Cl)c2)o1 | 1.55% [at 2.29 µM] |  |
| COc1ccc(NC(=O)c2ccc(C)cc2Cl)c([N+](=O)[O-])c1 |  | 20 µM (active) |
| COC(=O)Nc1nc2ccc(SC(C)C)cc2[nH]1 | 7.47% [at 25.6 µM] |  |
| Cc1cccc(NCCNc2cccc(C)c2)c1 |  | 25.1 µM (active) |
| CCC[C@@H]1C[C@@]1(CCC)C(NC(=O)c1cccs1)c1ccc(Cl)cc1 (some centres not stated) |  | 6.31 µM (active) |
| CCOC(=O)c1c(NC(=O)c2c(Br)cnn2C)c(C#N)nn1-c1ccccc1 | 15.3% |  |
| C[C@@H]1O[C@@H](n2cc(F)c(=O)[nH]c2=O)[C@H](O)[C@@H]1O | -11.7% |  |
| CN1CCC2(CC1)CCN(S(=O)(=O)c1ccccc1)CC2 | -12.4% |  |
| CCOCCCN1CC(C(=O)NCCc2ccc(C)cc2)CC1=O (configuration not stated) |  | 15.8 µM (active) |
| Cc1ccc(-n2[nH]c(=O)c3cccnc32)cc1 | -5.23% |  |
| CC(C)(C)N1C(=O)[C@H]2[C@H]3[C@H](O)[C@H](O)C/C(=N/OC[C@@H](O)COCc4ccco4)[C@@H]3CC[C@@H]2C1=O |  | 5.01 µM (active) |
| Cc1ccc(SCCNC(=O)c2ccc(C)c(S(=O)(=O)Nc3ccccc3C)c2)cc1 |  | 0.631 µM (active) |
| OCCn1cnc2c(SCc3ccccc3)ncnc21 | -4.24% [at 11.4 µM] |  |
| CCOC(=O)CNC(=O)c1cccnc1 | 4.45% [at 11.4 µM] |  |
| O=C(c1ccc(Cl)c(Cl)c1)c1cc(-c2ccccn2)c(N2CCOCC2)s1 |  | 14.1 µM (active) |
| Cc1nn(CC(=O)NCCN2CCOCC2)c(C)c1[N+](=O)[O-] | -13.5% |  |
| O=c1nc(-c2ccccc2)cn[nH]1 | 2.11% |  |
| CCOC(=O)C1=C(COc2ccc(F)cc2Cl)NC(=O)NC1c1cc(C)ccc1C (configuration not stated) |  | 6.31 µM (active) |
| COc1ccc(-n2c(=O)c(-c3ccccc3)nc3cnc(N4CCOCC4)nc32)cc1 | -13.6% |  |
| C=C(C)COc1ccc2c(c1)CCC1C2CC[C@]2(C)C(=O)/C(=N/O)CC12 (some centres not stated) | 1.68% [at 11.4 µM] |  |

| Compound | activity, negative = inhibition | AC50 |
| --- | --- | --- |
| CCOC(=O)c1[nH]c2cc(OC)c(OC)cc2c1NC(=O)c1ccc2c(c1)OCO2 |  | 7.94 µM (active) |
| Nc1c(-c2cccs2)cnn1-c1nc(-c2ccc(F)cc2)cs1 |  | 3.98 µM (active) |
| O=C1c2ccccc2C(=O)N1C[C@]1(C(=O)O)NCCS1(=O)=O | 8.42% [at 11.4 µM] |  |
| COC(=O)C/C=C\[C@@H](C)[C@@H](/C=N\OC[C@@H]1O[C@H](c2ccccc2)C=C[C@@H]1Oc1ccc(OC)cc1)OC |  | 3.16 µM (active) |
| Cc1ccc(-n2c(SCC(=O)NCc3ccco3)nc3sc4c(c3c2=O)CC(C)(C)SC4)cc1 |  | 2 µM (active) |
| COc1cccc2c1OC1(C)CC2/C(=C(\C)O)C(=O)N1 (configuration not stated) | -3.38% |  |
| Cc1ccc(OCC(=O)Nc2ccc(Cl)cc2)c(-n2nc3ccccc3n2)c1 | -10.5% [at 2.29 µM] |  |
| CC(C)(C)c1ccc(OCC(=O)O)c(Cl)c1 | -2.41% [at 11.4 µM] |  |
| CCNC(=O)C1CC(=O)OC12CCCCC2 (configuration not stated) | -5.12% |  |
| Cc1nc(SC(C(=O)c2ccccc2)c2ccccc2)n[nH]1 (configuration not stated) |  | 7.08 µM (active) |
| Cc1cc2nc(C)n(CCCN)c2cc1C | -18.2% |  |
| CC(=O)N1CCN(S(=O)(=O)c2ccccc2)C1c1ccccc1 (configuration not stated) |  | 11.2 µM (active) |
| COc1ccc(C(=O)NN)cc1COc1ccc(Br)cc1 |  | 1.26 µM (active) |
| Nc1ccccc1Nc1ccccc1 | -23.8% [at 11.4 µM] |  |
| CCCCC(=O)Nc1nnc(SCC(=O)NC2CCCC2)s1 | -12.4% [at 2.29 µM] |  |
| COc1ccc(C/C(N)=N/OC(=O)Cc2ccccc2)cc1OC |  | 3.16 µM (active) |
| O=c1[nH][nH]cc1C=Nc1ccccc1O | -5.56% [at 11.4 µM] |  |
| COc1cccc(C(=O)/C=C/c2ccc(SC)cc2)c1 |  | 3.98 µM (active) |
| COc1ccc(C(=O)NC(CO)c2nnc(SCc3ccc(Cl)c(Cl)c3)n2C)cc1 (configuration not stated) | -5.47% [at 2.29 µM] |  |
| FC(F)(F)c1nc2ccccc2nc1N/N=C\c1ccccc1 |  | 15.8 µM (active) |
| COc1cccc(C(CC(=O)Nc2cccc3ccccc23)NC(=O)c2ccccc2)c1 (configuration not stated) |  | 2.24 µM (active) |
| Cc1cc(SCC(=O)c2ccccc2)nc(SCC(=O)c2ccccc2)n1 |  | 2.82 µM (active) |
| Clc1ccc(Sc2ccc(/C=N/n3cnnc3)o2)cc1 |  | 1.12 µM (active) |

Source: PubChem BioAssay AID1851 (National Center for Advancing Translational Sciences (NCATS), 2009)
